Source: the supplement of paper PMC10849652
About 7,900 targets were measured; listed, in parts, are those with a hit and a random draw of the rest. About 0.6% of all pairs of compound and target were hits.

Assays:
Test in all cases: log2 fold change, soluble protein after heating vs DMSO (PISA); higher = thermal stabilisation; K562 cells, 10 uM, 30 min; active = over 0.2 and 3.5 SD of the protein, either way, in both replicates (recomputed)
bafetinib = compound: Cc1ccc(NC(=O)c2ccc(CN3CC[C@H](N(C)C)C3)c(C(F)(F)F)c2)cc1Nc1nccc(-c2cncnc2)n1 [bafetinib]
How it was run: (§1)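 K562 cells at 2×10^6 cells/mL were exposed to 10 μM compound for 30 min, then aliquots were heated for 3 min across 48°C-58°C, pooled, and extracted in PBS containing 0.5% NP-40 at 4°C. The supernatant after 21,000xg for 90 min was taken as soluble protein and measured by TMTpro 16plex LC-MS/MS with channel sums equalised. Thermal stability is reported relative to control samples, with values from duplicates. Fold changes are given on a log2 scale.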

[1] = compound: Cc1cccc(CC(=O)N2CCc3c2ccc(-c2cn(C)c4ncnc(N)c24)c3F)n1
How it was run: as §1

nilotinib = compound: Cc1cn(-c2cc(NC(=O)c3ccc(C)c(Nc4nccc(-c5cccnc5)n4)c3)cc(C(F)(F)F)c2)cn1 [nilotinib]
How it was run: as §1

[2] = compound: Cc1nc(Nc2n[nH]c3c2CN(C(=O)N[C@H](CN(C)C)c2ccccc2)C3(C)C)c2sccc2n1
How it was run: as §1

dasatinib = compound: Cc1nc(Nc2ncc(C(=O)Nc3c(C)cccc3Cl)s2)cc(N2CCN(CCO)CC2)n1 [dasatinib]
How it was run: as §1

[3] = compound: Cc1ncc(-c2ccnc(Nc3ccc(S(C)(=O)=O)cc3)n2)n1C(C)C
How it was run: as §1

[4] = compound: Cn1cc(-c2ccc3c(c2)CCN3C(=O)Cc2cccc(C(F)(F)F)c2)c2c(N)ncnc21
How it was run: as §1

[5] = compound: Cn1cc(-c2ccc3nnc(C(F)(F)c4ccc5ncccc5c4)n3n2)cn1
How it was run: as §1

tipifarnib = compound: Cn1cncc1[C@@](N)(c1ccc(Cl)cc1)c1ccc2c(c1)c(-c1cccc(Cl)c1)cc(=O)n2C [tipifarnib]
How it was run: as §1

mubritinib = compound: FC(F)(F)c1ccc(/C=C/c2nc(COc3ccc(CCCCn4ccnn4)cc3)co2)cc1 [mubritinib]
How it was run: as §1

[6] = compound: NC(=O)Nc1cc(-c2cccc(F)c2)sc1C(=O)N[C@H]1CCCNC1
How it was run: as §1

[7] = compound: NC(=O)c1cnc(N[C@@H]2CCCC[C@@H]2N)nc1Nc1cccc(-n2nccn2)c1
How it was run: as §1

[8] = compound: NC1(c2ccc(-c3nc4ccn5c(=O)[nH]nc5c4cc3-c3ccccc3)cc2)CCC1
How it was run: as §1

[9] = compound: NCC(=O)Nc1ccc(-n2nc(C(F)(F)F)cc2-c2ccc3c(ccc4ccccc43)c2)cc1
How it was run: as §1

entinostat = compound: Nc1ccccc1NC(=O)c1ccc(CNC(=O)OCc2cccnc2)cc1 [entinostat]
How it was run: as §1

vorinostat = compound: O=C(CCCCCCC(=O)Nc1ccccc1)NO [vorinostat]
How it was run: as §1

citarinostat = compound: O=C(CCCCCCNC(=O)c1cnc(N(c2ccccc2)c2ccccc2Cl)nc1)NO [citarinostat]
How it was run: as §1

silmitasertib = compound: O=C(O)c1ccc2c(c1)nc(Nc1cccc(Cl)c1)c1ccncc12 [silmitasertib]
How it was run: as §1

[10] = compound: O=C1NC(=O)C(c2cnc3ccccn23)=C1c1cn2c3c(cc(F)cc13)CN(C(=O)N1CCCCC1)CC2
How it was run: as §1

[11] = compound: c1cc(OCCN2CCCCC2)cc(-c2n[nH]c3ccc(-c4nnc[nH]4)cc23)c1
How it was run: as §1

Measured: log2 fold change

NDUFB10 (UniProt O96000)
inactive: bafetinib -0.105 | [1] -0.11 | nilotinib -0.02 | [2] 0.026 | dasatinib -0.011 | [3] -0.021 | [4] 0.015 | [5] 0.081 | tipifarnib 0.044 | mubritinib 0.019 | [6] -0.062 | [7] -0.06 | [8] -0.054 | [9] -0.022 | entinostat -0.034 | vorinostat -0.053 | citarinostat 0.031 | silmitasertib 0.021 | [10] -0.018 | [11] -0.006

MT-ATP6 (UniProt P00846)
UniProt P00846, sequence (P00846 whole entry, looked up): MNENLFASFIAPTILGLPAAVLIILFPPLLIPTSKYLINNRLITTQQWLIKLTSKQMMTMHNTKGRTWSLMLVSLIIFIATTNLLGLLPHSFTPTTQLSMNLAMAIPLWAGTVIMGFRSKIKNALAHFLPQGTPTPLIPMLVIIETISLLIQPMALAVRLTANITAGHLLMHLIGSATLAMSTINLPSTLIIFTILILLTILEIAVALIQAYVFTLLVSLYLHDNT
inactive: bafetinib 0.162 | [1] 0.086 | nilotinib 0.006 | [2] 0.005 | dasatinib -0.101 | [3] -0.043 | [4] -0.024 | [5] 0.11 | tipifarnib 0.231 | mubritinib 0.028 | [6] -0.003 | [7] -0.007 | [8] 0.197 | [9] 0.081 | entinostat -0.018 | vorinostat -0.007 | citarinostat 0.097 | silmitasertib -0.005 | [10] 0.037 | [11] -0.04

MRPS2 (UniProt Q9Y399)
inactive: bafetinib 0.191 | [1] 0.175 | nilotinib -0.119 | [2] 0.019 | dasatinib -0.026 | [3] -0.062 | [4] 0.043 | [5] 0.035 | tipifarnib -0.074 | mubritinib 0.14 | [6] 0.105 | [7] -0.079 | [8] -0.102 | [9] 0.062 | entinostat 0.034 | vorinostat 0.096 | citarinostat 0.001 | silmitasertib -0.103 | [10] -0.021 | [11] -0.01

NCAPH (UniProt Q15003)
UniProt Q15003, sequence (Q15003 whole entry, looked up): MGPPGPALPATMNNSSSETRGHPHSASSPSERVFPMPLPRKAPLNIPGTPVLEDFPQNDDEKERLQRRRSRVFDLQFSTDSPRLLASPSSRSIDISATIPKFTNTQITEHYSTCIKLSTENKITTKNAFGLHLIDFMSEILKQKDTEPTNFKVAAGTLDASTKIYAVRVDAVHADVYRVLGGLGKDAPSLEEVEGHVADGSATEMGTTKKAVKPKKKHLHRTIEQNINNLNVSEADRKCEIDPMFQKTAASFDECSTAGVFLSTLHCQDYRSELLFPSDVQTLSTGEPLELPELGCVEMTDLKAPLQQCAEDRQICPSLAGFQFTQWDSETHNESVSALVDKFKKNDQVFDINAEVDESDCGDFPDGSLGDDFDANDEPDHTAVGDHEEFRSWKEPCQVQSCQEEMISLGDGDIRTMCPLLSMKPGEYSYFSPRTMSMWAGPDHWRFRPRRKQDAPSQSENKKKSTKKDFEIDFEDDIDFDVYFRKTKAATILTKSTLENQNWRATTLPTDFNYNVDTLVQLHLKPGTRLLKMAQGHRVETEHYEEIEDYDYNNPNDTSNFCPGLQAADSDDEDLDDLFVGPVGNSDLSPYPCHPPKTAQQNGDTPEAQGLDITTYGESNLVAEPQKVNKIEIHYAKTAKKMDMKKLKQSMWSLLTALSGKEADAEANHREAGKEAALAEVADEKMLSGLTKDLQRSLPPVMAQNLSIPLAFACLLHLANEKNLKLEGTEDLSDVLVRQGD
inactive: bafetinib 0.015 | [1] 0.022 | nilotinib -0.055 | [2] -0.049 | dasatinib -0.121 | [3] 0.041 | [4] -0.057 | [5] 0.019 | tipifarnib -0.102 | mubritinib 0.019 | [6] -0.086 | [7] -0.036 | [8] -0.092 | [9] -0.043 | entinostat 0.038 | vorinostat 0.029 | citarinostat 0.029 | silmitasertib 0.098 | [10] 0 | [11] -0.009

OTUD4 (UniProt Q01804)
UniProt Q01804, sequence (Q01804 whole entry, looked up): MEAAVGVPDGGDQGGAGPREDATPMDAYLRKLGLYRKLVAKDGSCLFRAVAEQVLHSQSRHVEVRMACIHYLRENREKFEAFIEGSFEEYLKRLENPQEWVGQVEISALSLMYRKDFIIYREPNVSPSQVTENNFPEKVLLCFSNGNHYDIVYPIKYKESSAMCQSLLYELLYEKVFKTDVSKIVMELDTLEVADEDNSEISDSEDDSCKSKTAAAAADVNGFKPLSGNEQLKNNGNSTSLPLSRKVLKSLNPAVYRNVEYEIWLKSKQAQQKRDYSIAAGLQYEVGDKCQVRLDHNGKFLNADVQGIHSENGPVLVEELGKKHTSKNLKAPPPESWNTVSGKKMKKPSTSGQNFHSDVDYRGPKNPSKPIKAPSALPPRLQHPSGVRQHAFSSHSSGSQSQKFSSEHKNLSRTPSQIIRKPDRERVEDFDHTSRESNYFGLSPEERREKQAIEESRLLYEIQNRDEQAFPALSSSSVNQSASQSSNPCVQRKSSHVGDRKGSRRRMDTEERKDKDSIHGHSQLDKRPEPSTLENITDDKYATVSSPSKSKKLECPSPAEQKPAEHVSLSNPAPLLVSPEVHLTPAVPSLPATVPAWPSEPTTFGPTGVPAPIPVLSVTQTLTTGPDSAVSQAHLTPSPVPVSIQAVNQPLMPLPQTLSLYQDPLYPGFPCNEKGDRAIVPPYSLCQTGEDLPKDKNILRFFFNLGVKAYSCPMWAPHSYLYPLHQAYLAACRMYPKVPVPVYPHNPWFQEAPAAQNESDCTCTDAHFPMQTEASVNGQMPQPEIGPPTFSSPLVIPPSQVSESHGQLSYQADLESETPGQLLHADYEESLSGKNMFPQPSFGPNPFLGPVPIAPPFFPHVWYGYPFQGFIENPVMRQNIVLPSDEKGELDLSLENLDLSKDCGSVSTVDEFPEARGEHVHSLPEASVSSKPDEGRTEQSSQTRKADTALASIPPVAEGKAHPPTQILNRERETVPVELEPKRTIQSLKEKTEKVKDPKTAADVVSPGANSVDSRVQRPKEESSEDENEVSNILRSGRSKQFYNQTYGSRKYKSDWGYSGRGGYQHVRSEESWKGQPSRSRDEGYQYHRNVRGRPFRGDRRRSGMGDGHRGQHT
inactive: bafetinib 0.069 | [1] -0.016 | nilotinib 0.037 | [2] -0.039 | dasatinib 0.046 | [3] -0.077 | [4] -0.082 | [5] -0.09 | tipifarnib 0.064 | mubritinib -0.024 | [6] 0.006 | [7] 0.026 | [8] 0.071 | [9] 0.001 | entinostat -0.051 | vorinostat 0.016 | citarinostat -0.016 | silmitasertib 0.02 | [10] 0.033 | [11] -0.061

OXA1L (UniProt Q15070)
inactive: bafetinib -0.152 | [1] -0.032 | nilotinib 0.013 | [2] -0.019 | dasatinib -0.01 | [3] -0.029 | [4] 0.013 | [5] 0.038 | tipifarnib 0.004 | mubritinib 0.003 | [6] 0.019 | [7] -0.021 | [8] -0.04 | [9] -0.025 | entinostat -0.021 | vorinostat 0.005 | citarinostat 0.017 | silmitasertib 0.02 | [10] -0.038 | [11] 0.113

NTMT1 (UniProt Q9BV86)
UniProt Q9BV86, sequence (Q9BV86 whole entry, looked up): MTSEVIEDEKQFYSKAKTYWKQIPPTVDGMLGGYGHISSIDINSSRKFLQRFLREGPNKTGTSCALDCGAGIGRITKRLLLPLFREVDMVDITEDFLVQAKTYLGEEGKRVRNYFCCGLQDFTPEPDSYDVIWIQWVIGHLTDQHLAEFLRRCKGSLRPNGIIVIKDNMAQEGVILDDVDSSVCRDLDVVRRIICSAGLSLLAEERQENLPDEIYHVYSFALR
inactive: bafetinib 0.009 | [1] 0.068 | nilotinib 0.056 | [2] 0 | dasatinib -0.036 | [3] 0.023 | [4] 0.073 | [5] 0.076 | tipifarnib 0.043 | mubritinib 0.138 | [6] -0.035 | [7] 0.027 | [8] 0.077 | [9] -0.002 | entinostat 0.024 | vorinostat -0.089 | citarinostat -0.069 | silmitasertib -0.028 | [10] -0.029

NOL11 (UniProt Q9H8H0)
inactive: bafetinib -0.042 | [1] 0.017 | nilotinib -0.016 | [2] 0.017 | dasatinib 0.017 | [3] 0.11 | [4] -0.006 | [5] 0.001 | tipifarnib 0.036 | mubritinib -0.012 | [6] 0.042 | [7] 0.055 | [8] 0.041 | [9] 0.038 | entinostat -0.019 | vorinostat -0.013 | citarinostat 0.035 | silmitasertib 0.068 | [10] 0.02 | [11] -0.041

OGFR (UniProt Q9NZT2)
UniProt Q9NZT2, sequence (Q9NZT2 whole entry, looked up): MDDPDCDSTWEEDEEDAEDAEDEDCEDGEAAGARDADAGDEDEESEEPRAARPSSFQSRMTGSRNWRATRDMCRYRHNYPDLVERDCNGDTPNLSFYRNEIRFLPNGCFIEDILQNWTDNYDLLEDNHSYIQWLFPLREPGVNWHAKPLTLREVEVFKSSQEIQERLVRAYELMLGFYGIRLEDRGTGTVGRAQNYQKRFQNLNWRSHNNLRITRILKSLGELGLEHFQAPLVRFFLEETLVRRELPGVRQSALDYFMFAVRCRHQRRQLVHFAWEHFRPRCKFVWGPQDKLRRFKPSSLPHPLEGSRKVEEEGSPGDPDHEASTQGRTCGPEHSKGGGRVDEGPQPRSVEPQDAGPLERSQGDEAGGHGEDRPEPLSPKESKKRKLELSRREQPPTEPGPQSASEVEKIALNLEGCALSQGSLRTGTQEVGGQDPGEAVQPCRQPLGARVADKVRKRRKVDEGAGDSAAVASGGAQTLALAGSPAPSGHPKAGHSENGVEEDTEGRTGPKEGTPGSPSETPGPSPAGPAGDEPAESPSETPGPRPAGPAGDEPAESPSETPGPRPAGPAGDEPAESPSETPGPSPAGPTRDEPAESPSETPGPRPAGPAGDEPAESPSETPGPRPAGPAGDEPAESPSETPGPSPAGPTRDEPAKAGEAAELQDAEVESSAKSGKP
active: mubritinib 0.328
inactive: bafetinib -0.041 | [1] 0.114 | nilotinib -0.024 | [2] -0.093 | dasatinib -0.114 | [3] -0.008 | [4] 0.036 | [5] -0.002 | tipifarnib 0.025 | [6] 0.049 | [7] -0.198 | [8] 0.015 | [9] 0.068 | entinostat -0.02 | vorinostat 0.096 | citarinostat 0.121 | silmitasertib 0.003 | [10] -0.019 | [11] -0.092

NECTIN2 (UniProt Q92692)
UniProt Q92692, sequence (Q92692 whole entry, looked up): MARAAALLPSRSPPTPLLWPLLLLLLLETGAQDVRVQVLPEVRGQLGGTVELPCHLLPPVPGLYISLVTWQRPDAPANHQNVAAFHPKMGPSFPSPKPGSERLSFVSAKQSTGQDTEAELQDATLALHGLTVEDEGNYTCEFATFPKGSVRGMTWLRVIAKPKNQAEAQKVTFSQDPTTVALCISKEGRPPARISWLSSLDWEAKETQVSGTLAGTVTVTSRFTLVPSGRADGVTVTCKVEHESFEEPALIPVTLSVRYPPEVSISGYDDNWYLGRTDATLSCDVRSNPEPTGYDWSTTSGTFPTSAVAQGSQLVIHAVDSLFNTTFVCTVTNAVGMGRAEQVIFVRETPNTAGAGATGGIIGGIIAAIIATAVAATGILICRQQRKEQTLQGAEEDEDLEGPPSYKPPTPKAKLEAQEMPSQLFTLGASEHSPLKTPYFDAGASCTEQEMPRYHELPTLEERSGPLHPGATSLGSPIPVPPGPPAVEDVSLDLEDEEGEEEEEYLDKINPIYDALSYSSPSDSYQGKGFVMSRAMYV
inactive: bafetinib 0.03 | [1] -0.023 | nilotinib -0.023 | [2] 0.022 | dasatinib -0.017 | [3] 0.055 | [4] 0.096 | [5] 0.009 | tipifarnib 0.008 | mubritinib 0.023 | [6] 0 | [7] 0.107 | [8] 0.056 | [9] 0.099 | entinostat -0.029 | vorinostat -0.041 | citarinostat 0.034 | silmitasertib -0.081 | [10] -0.03 | [11] -0.006

MRPS24 (UniProt Q96EL2)
inactive: bafetinib 0.283 | [1] 0.183 | nilotinib -0.195 | [2] 0.057 | dasatinib -0.024 | [3] 0.028 | [4] -0.141 | [5] 0.008 | tipifarnib -0.035 | mubritinib 0.186 | [6] -0.015 | [7] -0.016 | [8] -0.021 | [9] -0.086 | entinostat 0.001 | vorinostat 0.04 | citarinostat -0.053 | silmitasertib -0.096 | [10] -0.074 | [11] -0.105

NFATC2IP (UniProt Q8NCF5)
UniProt Q8NCF5, sequence (Q8NCF5 whole entry, looked up): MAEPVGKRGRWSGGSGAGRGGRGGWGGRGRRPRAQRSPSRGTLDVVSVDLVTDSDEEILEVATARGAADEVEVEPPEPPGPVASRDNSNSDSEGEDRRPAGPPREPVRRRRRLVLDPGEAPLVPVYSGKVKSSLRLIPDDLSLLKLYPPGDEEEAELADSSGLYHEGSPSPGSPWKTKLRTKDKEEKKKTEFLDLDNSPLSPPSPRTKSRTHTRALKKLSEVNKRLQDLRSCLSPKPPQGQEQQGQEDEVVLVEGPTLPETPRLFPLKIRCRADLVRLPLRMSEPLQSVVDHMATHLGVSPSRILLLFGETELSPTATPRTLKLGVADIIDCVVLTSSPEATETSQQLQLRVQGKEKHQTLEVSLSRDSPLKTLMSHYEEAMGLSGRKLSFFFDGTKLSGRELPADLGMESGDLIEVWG
inactive: bafetinib 0.065 | [1] -0.029 | nilotinib 0.001 | [2] -0.153 | dasatinib -0.096 | [3] -0.146 | [4] 0.097 | [5] 0.049 | tipifarnib -0.003 | mubritinib 0.051 | [6] -0.016 | [7] -0.017 | [8] -0.087 | [9] -0.011 | entinostat 0.035 | vorinostat 0.078 | citarinostat 0.075 | silmitasertib -0.017 | [10] 0.02 | [11] -0.011

OTULIN (UniProt Q96BN8)
UniProt Q96BN8, sequence (Q96BN8 whole entry, looked up): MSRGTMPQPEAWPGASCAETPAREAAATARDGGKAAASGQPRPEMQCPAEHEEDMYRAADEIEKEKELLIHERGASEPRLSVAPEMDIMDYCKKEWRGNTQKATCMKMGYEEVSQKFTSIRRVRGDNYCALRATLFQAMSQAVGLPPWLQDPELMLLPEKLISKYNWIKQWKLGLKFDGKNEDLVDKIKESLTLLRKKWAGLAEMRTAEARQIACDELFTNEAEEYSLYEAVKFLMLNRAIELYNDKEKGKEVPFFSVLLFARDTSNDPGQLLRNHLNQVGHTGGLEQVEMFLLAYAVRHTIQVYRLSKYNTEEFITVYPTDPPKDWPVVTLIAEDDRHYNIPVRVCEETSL
inactive: bafetinib -0.039 | [1] 0.066 | nilotinib -0.091 | [2] -0.124 | dasatinib -0.169 | [3] 0.033 | [4] -0.051 | [5] 0.235 | tipifarnib -0.081 | mubritinib 0.152 | [6] 0.008 | [7] -0.017 | [8] -0.183 | [9] -0.093 | entinostat 0.097 | vorinostat 0.038 | citarinostat -0.005 | silmitasertib 0.086 | [10] -0.143 | [11] -0.077

NUP205 (UniProt Q92621)
inactive: bafetinib -0.052 | [1] 0 | nilotinib -0.042 | [2] -0.025 | dasatinib -0.133 | [3] -0.004 | [4] -0.005 | [5] -0.052 | tipifarnib -0.072 | mubritinib 0.017 | [6] -0.042 | [7] -0.023 | [8] -0.075 | [9] -0.1 | entinostat 0.017 | vorinostat 0.041 | citarinostat 0.101 | silmitasertib 0.058 | [10] -0.073 | [11] -0.069

NT5DC1 (UniProt Q5TFE4)
UniProt Q5TFE4, sequence (Q5TFE4 whole entry, looked up): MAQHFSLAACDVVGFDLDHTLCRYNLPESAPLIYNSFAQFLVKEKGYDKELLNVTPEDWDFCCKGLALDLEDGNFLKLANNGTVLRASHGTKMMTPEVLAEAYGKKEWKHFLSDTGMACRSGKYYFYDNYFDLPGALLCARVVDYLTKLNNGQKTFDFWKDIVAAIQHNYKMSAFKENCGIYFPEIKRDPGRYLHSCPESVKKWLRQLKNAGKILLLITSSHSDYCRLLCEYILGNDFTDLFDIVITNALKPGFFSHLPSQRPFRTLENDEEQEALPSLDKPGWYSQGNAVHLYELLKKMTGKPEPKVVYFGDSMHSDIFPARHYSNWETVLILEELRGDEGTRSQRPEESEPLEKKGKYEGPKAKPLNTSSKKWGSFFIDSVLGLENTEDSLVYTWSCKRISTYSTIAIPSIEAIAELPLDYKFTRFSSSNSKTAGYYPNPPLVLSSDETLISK
active: [11] 0.236
inactive: bafetinib 0.043 | [1] 0.004 | nilotinib 0.099 | [2] 0.069 | dasatinib 0.033 | [3] -0.016 | [4] 0.045 | [5] 0.069 | tipifarnib -0.043 | mubritinib 0.001 | [6] -0.057 | [7] -0.052 | [8] -0.003 | [9] -0.012 | entinostat -0.037 | vorinostat -0.013 | citarinostat 0.003 | silmitasertib 0.025 | [10] -0.038

NOP53 (UniProt Q9NZM5)
inactive: bafetinib 0.189 | [1] 0.059 | nilotinib 0.039 | [2] 0.217 | dasatinib 0.147 | [3] 0.027 | [4] -0.339 | [5] -0.178 | tipifarnib 0.161 | mubritinib -0.202 | [6] 0.054 | [7] 0.201 | [8] 0.353 | [9] 0.258 | entinostat -0.141 | vorinostat -0.051 | citarinostat -0.063 | silmitasertib 0.256 | [10] 0.285 | [11] -0.152
